# Reference: PubChem BioAssay (EPA / NIEHS)
# Where “and” joins values, the source holds several entries; their conditions need not be identical. Equal entries are not always repeated. Results filed as inconclusive are left out. Some compounds were tested as several samples or in several runs, with calls that do not always agree. Calls of active or inactive are those of the source. Rule for the calls, unless noted: active = hit-call score of the fitted dose curve at least 0.9, where 1 is the maximum; inactive = score below 0.9.
# Experiments:
# [1] = CCTE_Mundy_HCI_Cortical_NOG_NeuriteCount: CCTE's Neurite Outgrowth Assay in rat cortical cells for Neurite Count, Mundy Lab (AID 2284212);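 note: cells fixed about two days after chemical exposure began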
# In short: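 Neurite number per cell from high-content imaging of betaIII-tubulin immunostaining, with Hoechst nuclear counterstain.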
# [2] = CCTE_Mundy_HCI_Cortical_Synap_Neur_Matur_NeuriteLength: CCTE's Synaptogenesis and Neurite Maturation Assay in rat cortical cells for Neurite Length, Mundy Lab (AID 2284214)
# In short: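 Rat primary cortical cultures, AraC added DIV 5, dosed DIV 7 through DIV 12 […]. Fixed, MAP2/synaptophysin immunostained with Hoechst; neurite length by high-content imaging, fitted in positive direction versus DMSO.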
# [3] = CCTE_Mundy_HCI_Cortical_Synap_Neur_Matur_NeuriteSpotCountPerNeuron: CCTE's Synaptogenesis and Neurite Maturation Assay in rat cortical cells for Neurite Spot Count per Neuron Count, Mundy Lab (AID 2284215)
# In short: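 Rat primary cortical cultures given AraC at DIV 5, dosed from DIV 7 to DIV 12 with media change. Fixed, stained for MAP2, synaptophysin and Hoechst; neurite-associated synaptophysin puncta per neuron quantified by high-content imaging versus DMSO.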
# [4] = CCTE_Mundy_HCI_Cortical_Synap_Neur_Matur_SynapseCount: CCTE's Synaptogenesis and Neurite Maturation Assay in rat cortical cells for Synapse Count, Mundy Lab (AID 2284218)
# In short: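 Rat primary cortical cultures, AraC at DIV 5, chemical dosing DIV 7 to DIV 12 (288.33 h). Fixed cells stained for MAP2, synaptophysin and Hoechst; synapses per neuron counted by high-content imaging, loss of signal versus DMSO.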
# [5] = CCTE_Mundy_HCI_Cortical_Synap_Neur_Matur_NeuriteCount: CCTE's Synaptogenesis and Neurite Maturation Assay in rat cortical cells for Neurite Count, Mundy Lab (AID 2284222);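 for outcome: exposure from day 7 to day 12 in vitro with readout at day 12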
# In short: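 Rat primary cortical cells; AraC added at DIV 5, chemicals dosed with media change at DIV 7 through DIV 12. MAP2/synaptophysin/Hoechst immunostaining, high-content imaging of neurite number; fitted relative to DMSO.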
# [6] = CCTE_Mundy_HCI_Cortical_Synap_Neur_Matur_CellBodySpotCount: CCTE's Synaptogenesis and Neurite Maturation Assay in rat cortical cells for Cell Body Spot Count, Mundy Lab (AID 2284223)
# In short: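 Primary rat cortical cultures, AraC added at DIV 5; dosed DIV 7 through DIV 12 […]. Fixed, stained for MAP2 and synaptophysin with Hoechst; cell body-associated synaptophysin puncta per neuron counted by high-content imaging, loss vs DMSO.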
# [7] = TAMU_PeakParms_SingleDonor1434_Chronotropy: Texas A&M University (TAMU) 1.5-hr Human Induced Pluripotent Stem Cell (iPSC)-derived Cardiomyocytes Calcium (Ca+2) Flux Assay for Cardiotoxicity: Chronotropy (changes in peak frequency) (AID 2284217); settings: actives raise or lower the signal
# In short: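 iPSC-derived cardiomyocytes (single donor 1434) dosed at 0.2, 1, 10 and 100 uM in 0.5% DMSO for 1.5 h at 37C; Ca2+ dye fluorescence gave average beat frequency. Zero-beat points removed; bidirectional fit versus DMSO, POD as EC05.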
# [8] = CCTE_Mundy_HCI_hN2_NOG_NeuriteCount: CCTE's Neurite Outgrowth Assay in human hN2 cells for Neurite Count, Mundy Lab (AID 2284219; active = hit-call score of the fitted dose curve at least 0.9, where 1 is the maximum)
# In short: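 In this morphology assay, hNP1-derived neurons received test chemical 2 h post-plating and were fixed two days later in warm paraformaldehyde/sucrose containing Hoechst 33342. Neurites, labelled by rabbit anti-βIII-tubulin (1:800) and Alexa Fluor-488 (1:500), were counted automatically.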
# [9] = CCTE_Mundy_HCI_hN2_NOG_NeuriteLength: CCTE's Neurite Outgrowth Assay in human hN2 cells for Neurite Length, Mundy Lab (AID 2284220; active = hit-call score of the fitted dose curve at least 0.9, where 1 is the maximum)
# In short: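 Read-out is neurite length from high-content imaging of βIII-tubulin/Alexa Fluor-488-labelled neurons, referenced to DMSO controls.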
# [10] = CCTE_Mundy_HCI_hN2_NOG_NeuronCount: CCTE's Neurite Outgrowth Assay in human hN2 cells for Neuron Count, Mundy Lab (AID 2284221; active = hit-call score of the fitted dose curve at least 0.9, where 1 is the maximum)
# Procedure: CCTE_Mundy_HCI_hN2_NOG is a multiplexed, cell-based-readout assay that uses immature neurons derived from hNP1 neuroprogenitor cells with measurements taken at 50.33 hours after chemical dosing in a microplate: 96-well plate.CCTE_Mundy_HCI_hN2_NOG_NeuronCount is one of four components of the CCTE_Mundy_HCI_hN2_NOG assay. It measures cell viability related to number of neurons using High Content Imaging of fluorescently labelled markers.[…] Using a type of morphology reporter, loss -of-signal activity can be used to understand developmental effects.
# Exposure starts 2 hours post-plating by adding 10 ul of the working solution to 90 ul of media in the wells for a 1/10 dilution. Forty-eight hours after chemical treatment cells are fixed by direct addition of 100 ul of warm (37C) Dulbecco's phosphate buffered saline (DPBS) fixative solution containing 8% paraformaldehyde, 8% sucrose, and 0.1% of 3 mg/ml Hoechst 33342 into each well. Primary antibodies are prepared by dilution in Immunocytochemical Staining Buffer (ISB), 10X Dulbecco's PBS, 0.1% Saponin, 5% Bovine Serum Albumin, 0.5% NaN3 (Sodium Azide) and betaIII-tubulin (rabbit anti-betaIII-tubulin, 1:800) followed by Alexa Fluor-488 secondary (1:500) to label neuronal cell bodies and neurites. A Cellomics ArrayScan VTi HCS Reader is used for automated image acquisition and analysis of neurite outgrowth.
compound,measurement,setting,value
CN(C)C(=S)SSC(=S)N(C)C,AC50,[1],0.0733 µM (active)
same,AC50,[2],0.0549 µM (active)
same,AC50,[3],0.0745 µM (active)
same,AC50,[4],0.0587 µM (active)
same,AC50,[5],0.0585 µM (active)
same,AC50,[6],0.0783 µM (active)
COP(=S)(OC)Oc1nc(Cl)c(Cl)cc1Cl,AC50,[1],25.9 µM (active)
same,AC50,[2],25.9 µM (active)
same,AC50,[3],20.7 µM (active)
same,AC50,[4],22.4 µM (active)
same,AC50,[5],27.9 µM (active)
same,outcome,[6],inactive
C=CC1(C)OC(=O)N(c2cc(Cl)cc(Cl)c2)C1=O (configuration not stated),outcome,[1],inactive
same,outcome,[2],inactive
same,outcome,[3],inactive
same,outcome,[4],inactive
same,outcome,[5],inactive
same,outcome,[6],inactive
CNC(=O)ON=CC(C)(C)SC,outcome,[1],inactive
same,outcome,[2],inactive
same,outcome,[3],inactive
same,outcome,[7],inactive
same,outcome,[4],inactive
same,outcome,[8],inactive
same,outcome,[9],inactive
same,outcome,[10],inactive
same,outcome,[5],inactive
same,outcome,[6],inactive
CC(C)(C)c1ccc(CSc2cnn(C(C)(C)C)c(=O)c2Cl)cc1,AC50,[1],0.00768 µM (active)
same,AC50,[2],0.000626 µM (active)
same,AC50,[3],0.000469 µM (active)
same,AC50,[4],0.000602 µM (active)
same,AC50,[5],0.00118 µM (active)
same,AC50,[6],0.00106 µM (active)
COP(N)(=O)SC (configuration not stated),outcome,[1],inactive
same,outcome,[2],inactive
same,outcome,[3],inactive
same,outcome,[4],inactive
same,outcome,[8],inactive
same,outcome,[9],inactive
same,outcome,[5],inactive
same,outcome,[6],inactive
CCCCOC(=O)c1ccccc1C(=O)OCCCC,outcome,[1],inactive
same,AC50,[2],64.7 µM (active)
same,AC50,[3],50 µM (active)
same,AC50,[4],50 µM (active)
same,AC50,[5],85.8 µM (active)
same,AC50,[6],89.5 µM (active)
COC(=O)N(OC)c1ccccc1COc1ccn(-c2ccc(Cl)cc2)n1,AC50,[1],0.141 µM (active)
same,AC50,[2],0.0838 µM (active)
same,AC50,[3],0.0537 µM (active)
same,AC50,[4],0.0709 µM (active)
same,AC50,[5],0.105 µM (active)
same,AC50,[6],0.113 µM (active)
Oc1ccccc1-c1ccccc1,AC50,[7],45.1 µM (active)
C=CCC1=C(C)C(OC(=O)C2C(C=C(C)C)C2(C)C)CC1=O (configuration not stated),outcome,[1],inactive
same,outcome,[2],inactive
same,outcome,[3],inactive
same,outcome,[4],inactive
same,outcome,[5],inactive
same,outcome,[6],inactive
N#Cc1nn(-c2c(Cl)cc(C(F)(F)F)cc2Cl)c(N)c1S(=O)C(F)(F)F (configuration not stated),outcome,[1],inactive
same,outcome,[2],inactive
same,AC50,[3],3.22 µM (active)
same,AC50,[4],3.22 µM (active)
same,outcome,[5],inactive
same,outcome,[6],inactive
CCOc1cc(Oc2ccc(C(F)(F)F)cc2Cl)ccc1[N+](=O)[O-],AC50,[2],16.1 µM (active)
same,AC50,[3],11.6 µM (active)
same,AC50,[4],11.9 µM (active)
same,AC50,[5],16.6 µM (active)
same,AC50,[6],14.3 µM (active)
C=CCC1=C(C)[C@@H](OC(=O)[C@@H]2[C@@H](C=C(C)C)C2(C)C)CC1=O,outcome,[1],inactive
same,AC50,[2],23.9 µM (active)
same,AC50,[3],22.1 µM (active)
same,AC50,[4],22.2 µM (active)
same,AC50,[5],23.7 µM (active)
same,AC50,[6],21.8 µM (active)
CCCCNC(=O)OCC#CI,outcome,[7],inactive
CCOC(=O)CC(SP(=S)(OC)OC)C(=O)OCC (configuration not stated),AC50,[2],61.9 µM (active)
same,outcome,[2],inactive
same,AC50,[3],50 µM (active)
same,outcome,[3],inactive
same,AC50,[4],50 µM (active)
same,outcome,[4],inactive
same,AC50,[8],34.8 µM (active)
same,AC50,[9],34.2 µM (active)
same,AC50,[10],33.6 µM (active)
same,outcome,[5],inactive
same,outcome,[6],inactive
CO/C=C(/C(=O)OC)c1ccccc1Oc1cc(Oc2ccccc2C#N)ncn1,AC50,[1],2.73 µM (active)
same,AC50,[2],3.56 µM (active)
same,AC50,[3],2.75 µM (active)
same,AC50,[4],3.62 µM (active)
same,AC50,[5],4.78 µM (active)
same,AC50,[6],5.6 µM (active)
CCCCC(CC)COC(=O)c1ccccc1C(=O)OCC(CC)CCCC (configuration not stated),AC50,[2],3.85 µM (active) and 4.26 µM (active)
same,AC50,[3],5.47 µM (active) and 3.59 µM (active)
same,AC50,[7],50 µM (active)
same,AC50,[4],6.28 µM (active) and 4 µM (active)
same,outcome,[8],inactive
same,outcome,[9],inactive
same,outcome,[10],inactive
same,AC50,[5],4.84 µM (active)
same,AC50,[6],8.27 µM (active) and 7.64 µM (active)
CCCCNC(=O)n1c(NC(=O)OC)nc2ccccc21,outcome,[1],inactive
same,AC50,[2],15 µM (active)
same,outcome,[3],inactive
same,outcome,[4],inactive
same,outcome,[5],inactive
same,outcome,[6],inactive
Cc1ccc(-c2c(Cl)nc(C#N)n2S(=O)(=O)N(C)C)cc1,AC50,[1],72.9 µM (active)
same,AC50,[2],85.7 µM (active)
same,AC50,[3],70.3 µM (active)
same,AC50,[4],74.3 µM (active)
same,AC50,[5],80.2 µM (active)
same,AC50,[6],87.8 µM (active)
